In the library only some 3% were active in any assay of this set; here they are far more common.
KAT2A inh – blocks human GCN5L2 histone acetyltransferase. Q92830. hit rate 0.21% among 390,000. Potency, µM (doses to about 58.9 µM), usual class: inhibitors. GCN5L2 HAT assay, ThioGlo1 CoA-SH fluorescence
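Free CoA generated was detected with ThioGlo1 (50uM) fluorescence at Ex340nm/Em540nm, read immediately and after 20 min at room temperature. Enzyme, 20 nM in HEPES pH 7.5 buffer, saw compounds 15 min before adding 75uM H3(1-25) peptide and 70uM acetyl-CoA.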
VDR inh – vitamin D3 receptor (human) inhibition; AID 504847; hit rate 0.93% among 400,000; Potency, µM, actives largely listed as inhibitors; VDR-SRC2-3 peptide fluorescence polarization, 2 h; P11473
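Fluorescence polarization assay measuring small-molecule disruption of VDR binding to the coregulator peptide SRC2-3. Compounds were pin-transferred (23 nl) into the reagent mix and incubated 2 h at room temperature before reading.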
PTAP TSG101 blk – blocks PTAP/TSG101 interaction to inhibit HIV-1 budding; 340,000 tested, under 10 active; Potency, µM (doses to about 115 µM), most hits filed as inhibitors; AID 493005; Q99816; Fluorescence polarization, FITC-PTAP peptide / Tsg101 binding; active means well fitted inhibition curve with a large enough effect in the main read-out, with a control signal flat, not every such curve was filed as active; inconclusive means small, poorly fitted or top-dose-only effect, or effect the other way, or a change in a side signal; inactive means no such curve, though single readings can be large or run the other way
Target sequence (Q99816 whole entry, looked up): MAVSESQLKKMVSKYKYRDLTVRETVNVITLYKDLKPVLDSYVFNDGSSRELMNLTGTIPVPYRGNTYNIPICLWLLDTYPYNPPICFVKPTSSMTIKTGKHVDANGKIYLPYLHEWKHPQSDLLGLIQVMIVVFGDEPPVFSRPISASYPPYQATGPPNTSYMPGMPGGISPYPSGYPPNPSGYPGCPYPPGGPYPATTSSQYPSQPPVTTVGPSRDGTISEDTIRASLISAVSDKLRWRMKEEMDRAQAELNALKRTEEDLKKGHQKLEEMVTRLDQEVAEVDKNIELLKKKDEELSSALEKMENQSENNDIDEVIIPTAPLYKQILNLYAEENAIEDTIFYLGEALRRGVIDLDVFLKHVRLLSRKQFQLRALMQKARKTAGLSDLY
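Fluorescence polarization binding of Tsg101 binding domain (10 uM final) to FITC-labeled PTAP peptide (50 nM final) in HEPES pH 7.5 buffer with NaCl, Tween 20, EDTA, TCEP. Compounds added before peptide; binding 20 min at RT.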
USP1-UAF1 inh – blocks the human USP1/UAF1 deubiquitinase complex; O94782; recombinant USP1/UAF1, Ub-Rhodamine cleavage fluorescence; Potency, µM (top dose mostly 57.1 µM), actives largely listed as inhibitors; hit rate 0.23% among 390,000; further: nearly all actives have a fitted effect of over 60% in size
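USP1/UAF1 complex at 1 nM was preincubated with compound for 15 min at room temperature, then Ub-Rho substrate (150nM final) was added. Fluorescence (480/540 nm) was read kinetically, 6 reads every 60 seconds.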
PLK1 PBD block – inhibitors of human PLK1 polo-box domain binding; Potency, µM, most hits filed as inhibitors; P53350; Plk1 PBD binding of FITC phosphopeptide, fluorescence polarization; hit rate 2.8% among 360,000; further: series mostly up to about 57 µM; nearly all actives have a fitted effect of over 65% in size
USP1-UAF1 confirm – blocks human USP1/UAF1 cleavage of Ub-Rhodamine; shares compounds with VDR inh; Potency, µM (doses to about 56.8 µM), usual class: inhibitors; Ub-Rhodamine cleavage, fluorescence kinetic read; hit rate 50% among 50
VDR inh confirm – confirmation of human vitamin D receptor inhibitors; shares compounds with VDR inh; hit rate 89% among 840; VDR-coactivator inhibition assay, qHTS confirmation; Potency, µM, most hits filed as inhibitors
VDR FP – VDR (human) coactivator binding inhibition, fluorescein polarization; shares compounds with VDR inh; VDR-coactivator binding, fluorescein fluorescence polarization; Potency, µM (titrated, usually from 57.1 µM), most hits filed as inhibitors; hit rate 48% among 840; AID 602200
VDR bla – confirmation of human vitamin D receptor inhibitors in reporter cells | shares compounds with VDR inh | AID 602202 | VDR beta-lactamase reporter cells, FRET ratio; cells co-treated with VDR agonist LG190178 | hit rate 23% among 840 | Potency, µM (highest dose often 46.1 µM), usual class: inhibitors
VDR cytotox – cell toxicity, VDR inhibitor hit counter-screen | shares compounds with VDR inh | cytotoxicity counter-screen, cell viability, qHTS | Potency, µM (top dose mostly 48.3 µM), usual class: cytotoxic | hit rate 18% among 840; further: nearly all actives have a fitted effect of over 75% in size
TbPYK inh – Trypanosoma brucei pyruvate kinase inhibition, cherry-pick confirmation; shares compounds with PLK1 PBD block; recombinant TbPYK, Kinase-Glo ATP luminescence; Potency, µM (top dose mostly 76.9 µM), most hits filed as inhibitors; hit rate 67% among 890; AID 720569; further: nearly all actives have a fitted effect of over 70% in size
TbPYK ADP-Glo – inhibits T. brucei pyruvate kinase in orthogonal ADP-Glo assay | shares compounds with PLK1 PBD block | recombinant TbPYK, ADP-Glo luminescence, 60 min | Potency, µM (doses to about 76.9 µM), actives largely listed as inhibitors | hit rate 62% among 890; further: nearly all actives have a fitted effect of over 75% in size
Of the large screens only hits and unclear results are named; the others gave an inactive call (follow-up assays come after a bar, where shown). Unless noted, the call rests on the fitted dose curve; in most records, active means well fitted curve in the direction sought with a large enough effect; inconclusive means small, poorly fitted or top-dose-only effect, or another doubt; inactive means no such curve, though single readings can be large; an effect the other way counts as inactive or inconclusive.

CCN1C[C@]2(C)CC[C@H](OC)[C@@]34[C@H]1C1(OCO[C@@]15C[C@H](OC)C1C[C@]3(O)C5[C@H]1OC)[C@@H](O)[C@H]24	none (no result: KAT2A inh, PTAP TSG101 blk, USP1-UAF1 inh, PLK1 PBD block)
CCOc1ccc(N2C(=O)NC(=O)/C(=C\c3ccccc3[N+](=O)[O-])C2=O)cc1	VDR inh 31.6µM, PLK1 PBD block 9.47µM | VDR inh confirm 9.47 | VDR FP inconclusive | VDR bla inactive | VDR cytotox inactive
N#CC1c2ccccc2-n2nncc2CN1Cc1cc(Cl)cc(Cl)c1 (configuration not stated)	VDR inh 20µM, PLK1 PBD block inconclusive (no result: KAT2A inh) | VDR inh confirm 3.36 | VDR FP 2.82µM | VDR bla 10.3µM | VDR cytotox 4.11µM
CC(C)(C)OC(=O)C(Br)CCBr (configuration not stated)	KAT2A inh inconclusive (no result: PTAP TSG101 blk, USP1-UAF1 inh, PLK1 PBD block)
Nc1nc(Sc2ccc([N+](=O)[O-])c3nonc23)c2[nH]cnc2n1	VDR inh 14.1µM, PTAP TSG101 blk inconclusive, PLK1 PBD block 1.5µM (no result: KAT2A inh) | VDR inh confirm 3.36 | VDR FP inconclusive | VDR bla inconclusive | VDR cytotox 11.2µM
COc1ccc(C(=O)/C=C2/C(=O)Nc3ccccc32)c(OC)c1	VDR inh 35.5µM, PLK1 PBD block inconclusive | VDR inh confirm 21.2 | VDR FP inconclusive | VDR bla inconclusive | VDR cytotox 12.6µM
CCC1(c2ccccc2)C(=O)N(C)C(=O)N(C)C1=O	none (no result: KAT2A inh)
C/C=C1/C[C@@H](C)[C@](O)(CO)C(=O)OCC2=CCN3CC[C@@H](OC1=O)C23 (some centres not stated)	none (no result: PTAP TSG101 blk, USP1-UAF1 inh, PLK1 PBD block)
CCC(C)c1ccc(N2C(=O)NC(=O)/C(=C/c3cccn3CCOc3ccc(C)cc3)C2=O)cc1 (configuration not stated)	PTAP TSG101 blk inconclusive
Cc1ccc(OP2(=O)Nc3cc(C)c(C)cc3S2)cc1 (configuration not stated)	VDR inh 7.94µM, PLK1 PBD block 1.68µM (no result: KAT2A inh) | VDR inh confirm 6.7 | VDR FP inconclusive | VDR bla inactive | VDR cytotox inactive
NNC(=O)CN1C(=O)CN=C(c2ccccc2)c2cc(Br)ccc21	none
C[N+]1(C)CCO[C@](O)(c2ccc(-c3ccc([C@]4(O)C[N+](C)(C)CCO4)cc3)cc2)C1	none (no result: PTAP TSG101 blk, USP1-UAF1 inh, PLK1 PBD block)
O=c1[nH]c(=O)n(Cc2ccccc2)c(O)c1/C=C1\C=Nc2ccccc21	USP1-UAF1 inh inconclusive, PLK1 PBD block inconclusive
C=C1C([C@@H](O)C[C@H](C)C2O[C@@]3(CCCCO3)CC[C@H]2C)OC2CC[C@@]3(CC[C@@H](/C=C/[C@@H](C)C4CC(C)=C[C@]5(O4)O[C@H](C[C@@](C)(O)C(=O)O)CCC5O)O3)OC2[C@@H]1O (some centres not stated)	none (no result: PTAP TSG101 blk, USP1-UAF1 inh, PLK1 PBD block)
O=C(C[C@@H]1C[C@@H]2c3cc(NS(=O)(=O)c4ccc(F)cc4)ccc3O[C@@H]2[C@H](CO)O1)N1CCc2ccccc2C1	USP1-UAF1 inh inconclusive (no result: KAT2A inh, VDR inh, PTAP TSG101 blk)
O=C1NC(=S)NC(=O)C1=Cc1ccc(Br)s1	KAT2A inh inconclusive, VDR inh 22.4µM, PLK1 PBD block 2.12µM | VDR inh confirm 4.23 | VDR FP inconclusive | VDR bla inconclusive | VDR cytotox inconclusive | TbPYK inh 10µM | TbPYK ADP-Glo 15.8µM
CCN(CC)CCCCN1c2ccccc2Oc2ccc(Cl)cc21	VDR inh inconclusive (no result: PTAP TSG101 blk, USP1-UAF1 inh, PLK1 PBD block)
CCCCn1c(NC(=O)c2ccc(Br)o2)c(C(=O)OCC)c2nc3ccccc3nc21	VDR inh inconclusive, USP1-UAF1 inh 25.1µM, PLK1 PBD block inconclusive | VDR inh confirm 2.51 | VDR FP 1.41µM | VDR bla inconclusive | VDR cytotox inconclusive
O=[N+]([O-])c1ccc(Sc2nc3ccccc3o2)c([N+](=O)[O-])c1	VDR inh 25.1µM, PLK1 PBD block 5.32µM (no result: PTAP TSG101 blk) | VDR inh confirm 18.9 | VDR FP 14.1µM | VDR bla inconclusive | VDR cytotox inconclusive
CCOc1ccc(/C=C2/C(=O)NC(=O)N(CCc3ccc(F)cc3)C2=O)cc1	VDR inh 79.4µM, PLK1 PBD block 2.67µM | VDR inh confirm inconclusive | VDR FP 17.8µM | VDR bla inactive | VDR cytotox inconclusive
FC(F)(F)c1ccc2c(c1)N(CCCN1CCN(CCCl)CC1)c1ccccc1S2	none
CCN1C(=O)/C(=C\C(=O)c2cccs2)c2cc(Br)ccc21	VDR inh 35.5µM, PLK1 PBD block 5.32µM | VDR inh confirm 6.7 | VDR FP inconclusive | VDR bla inconclusive | VDR cytotox inconclusive
COc1ccc(-n2c(O)c(/C=C3\C=Nc4ccc(Br)cc43)c(=O)[nH]c2=O)c(OC)c1	VDR inh 50.1µM, USP1-UAF1 inh inconclusive, PLK1 PBD block 2.12µM | VDR inh confirm 16.8 | VDR FP inconclusive | VDR bla inconclusive | VDR cytotox inconclusive
O=C(O)CF	none (no result: PTAP TSG101 blk, USP1-UAF1 inh, PLK1 PBD block)
COc1ccc([N+](=O)[O-])c(S(=O)(=O)c2ccc(Cl)cc2)n1	VDR inh 31.6µM, USP1-UAF1 inh inconclusive, PLK1 PBD block 2.99µM | VDR inh confirm 2.99 | VDR FP inconclusive | VDR bla 7.31µM | VDR cytotox inconclusive
CCOC(=O)COc1ccc(/C=C2\C(=O)NC(=S)N(c3ccc(OC)cc3)C2=O)cc1OC	VDR inh 44.7µM, PLK1 PBD block 15µM | VDR inh confirm 23.8 | VDR FP 14.1µM | VDR bla inactive | VDR cytotox inactive
CCN(CC)c1ccc(/C=C2\C(=O)NC(=O)N(Cc3ccco3)C2=O)cc1	VDR inh inconclusive, PLK1 PBD block inconclusive
OCCN1CCN(CCCN2c3ccccc3Sc3ccc(C(F)(F)F)cc32)CC1	none | USP1-UAF1 confirm inconclusive

Source: PubChem
